Data as given in the supplement of paper PMC4683952.
Counter-ions that a name gives are not always drawn. Screen size: about 1,200 compounds; about 50 (4%) showed activity. The sample holds actives, similar compounds and a random draw of the others, so the mix is not that of the screen. Rule as the data show it: all actives reach 1.3 or more but so do some inactives.

Each compound was assayed on Lgr5 (MarsCy1-Lgr5-EGFP, U2OS) (assay: cell-surface Lgr5 expression (SCi1 fluorescence, background-subtracted) relative to WT DMSO (fold of DMSO control); higher = more Lgr5 at the plasma membrane, active = hit call of the paper). Conditions: U2OS MarsCy1-Lgr5-EGFP stable; treatment time: overnight; 16 µM; library: Johns Hopkins Clinical Compound Library.

SMILES	cell-surface Lgr5 expression
CN(CCO)CC(O)Cn1cnc2c1c(=O)n(C)c(=O)n2C (stereo not drawn) [Xanthinol niacinate (Xanthinol Nicotinate)]	1.05 (inactive)
O=Cc1cc(Br)cc(Br)c1O [3,5-Dibromosalicylaldehyde]	1.17 (inactive)
CNCCCC12CCC(c3ccccc31)c1ccccc12 [Maprotiline]	1.32 (active)
CNCCCN1c2ccccc2CCc2ccccc21 [Desipramine]	1 (inactive)
CNCCCC1c2ccccc2C=Cc2ccccc21 [Protriptyline]	0.38 (inactive)
COc1cc(C2Oc3cc([C@H]4Oc5cc(O)cc(O)c5C(=O)[C@@H]4O)ccc3OC2CO)ccc1O (stereo partly drawn) [Silibinin (Silybin)]	1.23 (inactive)
COc1cc(C2Oc3cc([C@H]4Oc5cc(O)cc(O)c5C(=O)[C@@H]4O)ccc3OC2CO)ccc1O (stereo partly drawn) [Silibinin]	1.08 (inactive)
Oc1c(Cl)cc(Cl)c2cccnc12 [Chloroxine (5,7-Dichloro-8-hydroxyquinoline)]	0.97 (inactive)
Cc1c(N(C)C)c(=O)n(-c2ccccc2)n1C [Aminopyrine (4-Dimethylamino-antipyrine)]	1.14 (inactive)
Cc1c(N(C)C)c(=O)n(-c2ccccc2)n1C [Aminopyrine (4 Dimethylamino antipyrene)]	0.932 (inactive)
Cc1cc(OS(=O)(=O)O)c2ccccc2c1OS(=O)(=O)O [Menadiol disulfate disodium salt trihydrate]	0.856 (inactive)
O=C(O)c1cc(S(=O)(=O)O)ccc1O [Sulfosalicylic acid (5-Sulfosalicylic acid dihydrate)]	1.11 (inactive)
NC[C@H](O)c1ccc(O)c(O)c1 [Norepinephrine]	1.26 (inactive)
NC[C@H](O)c1ccc(O)c(O)c1 [Arterenol (Norepinephrine)]	1.3 (active)
CCC(NC(C)C)C(O)c1ccc(O)c(O)c1 (stereo not drawn) [Isoetharine mesylate]	1.19 (inactive)
CNC[C@H](O)c1ccc(O)c(O)c1 [Epinephrine]	1.57 (inactive)
Cc1ncc(CO)c(CN)c1O [Pyridoxamine dihydrochloride]	0.999 (inactive)
Cc1ncc(CO)c(CN)c1O [Pyridoxamine, Dihydrochloride]	1.02 (inactive)
CCCCc1nc(Cl)c(CO)n1Cc1ccc(-c2ccccc2-c2nnn[nH]2)cc1 [Losartan]	0.915 (inactive)
C[C@@H]1[C@H](O)[C@@H](C)/C=C/C=C/C=C/C=C/C=C/C=C/C=C/[C@H](O[C@@H]2O[C@H](C)[C@@H](O)[C@H](N)[C@@H]2O)C[C@@H]2O[C@](O)(C[C@@H](O)C[C@@H](O)[C@H](O)CC[C@@H](O)C[C@@H](O)CC(=O)O[C@H]1C)C[C@H](O)[C@H]2C(=O)O [Amphotericin B]	0.802 (inactive)

SMILES	cell-surface Lgr5 expression
C[C@@H]1CCC[C@H](C)N1NC(=O)c1ccc(Cl)c(S(N)(=O)=O)c1 [Clopamide]	1.3 (inactive)
CC(=O)O[C@]1(C(C)=O)CC[C@H]2[C@@H]3C=C(Cl)C4=CC(=O)[C@@H]5C[C@@H]5[C@]4(C)[C@H]3CC[C@@]21C [Cyproterone acetate]	1.25 (inactive)
CC(=O)OCC(=O)[C@@]1(OC(C)=O)[C@@H](C)C[C@H]2[C@@H]3C[C@H](F)C4=CC(=O)C=C[C@]4(C)[C@@]3(F)[C@@H](O)C[C@@]21C [Diflorasone diacetate]	1.67 (active)
CC(=O)O[C@]1(C(C)=O)CC[C@H]2[C@@H]3C[C@H](C)C4=CC(=O)CC[C@]4(C)[C@H]3CC[C@@]21C [Medroxyprogesterone acetate]	1.2 (inactive)
CC(=O)OCC(=O)[C@@]12OC(C)(C)O[C@@H]1C[C@H]1[C@@H]3C[C@H](F)C4=CC(=O)C=C[C@]4(C)[C@@]3(F)[C@@H](O)C[C@@]12C [Fluocinolone acetonide 21-acetate]	1.6 (active)
CC(=O)OCC(=O)[C@@]12OC(C)(C)O[C@@H]1C[C@H]1[C@@H]3CCC4=CC(=O)C=C[C@]4(C)[C@@]3(F)[C@@H](O)C[C@@]12C [Triamcinolone acetonide acetate]	1.26 (inactive)
CC(=O)O[C@]1(C(C)=O)CC[C@H]2[C@@H]3C[C@H](C)C4=CC(=O)C=C[C@]4(C)[C@@]3(F)[C@@H](O)C[C@@]21C [Fluorometholone acetate]	1.31 (active)
CCCC(=O)O[C@]1(C(=O)COC(C)=O)CC[C@H]2[C@@H]3C[C@H](F)C4=CC(=O)C=C[C@]4(C)[C@@]3(F)[C@@H](O)C[C@@]21C	1.57 (active)
CCCC(=O)O[C@]1(C(=O)CCl)[C@H](C)C[C@@H]2[C@@H]3CCC4=CC(=O)C=C[C@]4(C)[C@]3(F)C(=O)C[C@@]21C [Clobetasone butyrate]	1 (inactive)
COc1cccc2c1C(=O)c1c(O)c3c(c(O)c1C2=O)C[C@@](O)(C(=O)CO)C[C@@H]3O[C@H]1C[C@H](N)[C@@H](O)[C@H](C)O1 [Epirubicin]	1.31 (inactive)
O=S(=O)([O-])[O-].[Cu+2] [Copper (II) sulfate]	1.27 (inactive)
CCN1C(=CC=Cc2ccc3ccccc3[n+]2CC)C=Cc2ccccc21 [Quinaldine blue (Pinacyanol chloride)]	1.53 (inactive)
CCCCNc1ccc(C(=O)OCCOCCOCCOCCOCCOCCOCCOCCOCCOC)cc1 [Benzonatate]	1.08 (inactive)
O=C(O)c1ccc[n+]([O-])c1 [Oxiniacic acid (nicotinic acid n-oxide)]	0.989 (inactive)
Cc1ccc(S(=O)(=O)NCl)cc1 [Chloramine-T hydrate]	0.672 (inactive)
CCC(=O)Oc1ccc(/C(CC)=C(\CC)c2ccc(OC(=O)CC)cc2)cc1 [Diethylstilbestrol dipropionate]	0.886 (inactive)
O=P(O)(O)OC1C(OP(=O)(O)O)C(OP(=O)(O)O)C(OP(=O)(O)O)C(OP(=O)(O)O)C1OP(=O)(O)O (stereo not drawn) [Phytic acid, dodecasodium salt hydrate]	0.522 (inactive)
Br.N [Ammonium bromide]	1.09 (inactive)
CC1CCC(NC(=O)N(CCCl)N=O)CC1 (stereo not drawn) [Semustine]	1.06 (inactive)
C[C@@H]1C/C=C/C=C/C=C/C=C/[C@H](O[C@@H]2O[C@H](C)[C@@H](O)[C@H](N)[C@@H]2O)C[C@@H]2O[C@](O)(C[C@@H](O)C[C@H]3O[C@@H]3/C=C/C(=O)O1)C[C@H](O)[C@H]2C(=O)O [Natamycin (Pimaricin)]	0.845 (inactive)

SMILES	cell-surface Lgr5 expression
O=S(=O)([O-])[O-].O=S(=O)([O-])[O-].[Al+3].[Na+] [Aluminum sodium sulfate]	0.71 (inactive)
O=P([O-])([O-])[O-].O=P([O-])([O-])[O-].[Ca+2].[Ca+2].[Ca+2] [Calcium phosphate tribasic]	0.836 (inactive)
CC1=CC(=C(c2ccc(N)cc2)c2ccc(N)cc2)C=CC1=N [Basic fuchsin hydrochloride]	1.12 (inactive)
CC1(C)S[C@@H]2[C@H](NC(=O)COc3ccccc3)C(=O)N2[C@H]1C(=O)O	0.694 (inactive)
CC1(C)S[C@@H]2[C@H](NC(=O)COc3ccccc3)C(=O)N2[C@H]1C(=O)O [Penicillin V (phenoxymethyl penicillinic acid)]	1.08 (inactive)
NC[C@H]1O[C@H](O[C@H]2[C@H](O)[C@@H](O[C@H]3O[C@H](CO)[C@@H](O)[C@H](N)[C@H]3O)[C@H](N)C[C@@H]2N)[C@H](N)[C@@H](O)[C@@H]1O [Kanamycin B sulfate salt]	0.875 (inactive)
CCNC(=O)CCC/C=C\C[C@@H]1[C@@H](/C=C/[C@@H](O)CCc2ccccc2)[C@H](O)C[C@@H]1O [Bimatoprost]	1.06 (inactive)
C=C1c2c(Cl)ccc(O)c2C(O)=C2C(=O)[C@]3(O)C(O)=C(C(N)=O)C(=O)[C@@H](N(C)C)[C@@H]3[C@@H](O)[C@H]12.O=C(O)c1cc(S(=O)(=O)O)ccc1O [Meclocycline sulfosalicylate salt]	0.705 (inactive)
Cc1scc2c1N(C(=O)CN1CCN(C)CC1)c1ccccc1NC2=O [Telenzepine]	1.3 (active)
O=C([O-])CC(O)(CC(=O)[O-])C(=O)[O-].[Li+].[Li+].[Li+] [Tri-lithium citrate]	1.06 (inactive)
Cc1cc(O)c(C(=O)N[C@@H](C(=O)N[C@@H]2C(=O)N3C(C(=O)O)=C(CSc4nnnn4C)CS[C@H]23)c2ccc(O)cc2)cn1 [Cefpiramide]	0.869 (inactive)
CCSc1ccc2c(c1)N(CCCN1CCN(C)CC1)c1ccccc1S2 [Thiethylperazine malate]	1.12 (inactive)
Cc1cc2c(OCC(CNC(C)(C)C)OC(=O)c3ccccc3)cccc2[nH]1 (stereo not drawn) [Bopindolol Maleate]	1.3 (inactive)
C[n+]1c2cc(N)ccc2cc2ccc(N)cc21.Nc1ccc2cc3ccc(N)cc3nc2c1 [Acriflavine hydrochloride]	1.44 (inactive)
CO[C@@H]1[C@@H](O[C@@H]2O[C@H](C)[C@@H](O[C@H]3C[C@@](C)(O)[C@@H](OC(=O)CC(C)C)[C@H](C)O3)[C@H](N(C)C)[C@H]2O)[C@@H](CC=O)C[C@@H](C)[C@@H](O)/C=C/C=C/C[C@@H](C)OC(=O)C[C@H]1OC(C)=O [Josamycin]	1.1 (inactive)
O=c1[nH]c(=O)n([C@H]2C[C@H](O)[C@@H](CO)O2)cc1F [Floxuridine (5-fluorodeoxyuridine)]	0.664 (inactive)
Nc1nc(Cl)nc2c1ncn2[C@H]1C[C@H](O)[C@@H](CO)O1 [Cladribine (2-chloro,2-deoxyadenosine)]	0.832 (inactive)
Nc1ncn([C@H]2C[C@H](O)[C@@H](CO)O2)c(=O)n1 [Decitabine (5-aza-2-deoxycytidine)]	1.47 (active)
